Here are results for 33 compounds from PubChem BioAssay (EPA / NIEHS).

Where “and” joins values, the source holds several entries; their conditions need not be identical. Equal entries are not always repeated. Records with an inconclusive call do not appear. Calls of active or inactive are those of the source. How the source made its calls: active means hit-call score of the fitted dose curve at least 0.9, where 1 is the maximum; inconclusive means response in the unintended direction; inactive means score below 0.9.

Read-out in the assay: Cytochrome P450 2B6 (Homo sapiens) (UniProt P20813)
Put plainly: CLD_CYP2B6_48hr: CellzDirect (CLD) Gene Expression Assay for xenobiotic metabolism (CYP2B6) at 48 hours (AID 2283699).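 Further: actives raise transcript level above DMSO so potency reflects induction.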 How it is done: CLD_48hr is a cell-based, multiplexed-readout assay that uses hepatocyte, a human liver primary cell, with measurements taken at 48 hours after chemical dosing in a 96-well plate.CLD_CYP2B6_48hr is one of 16 assay component(s) measured or calculated from the CLD_48hr assay. It is designed to make measurements of mRNA induction, a form of inducible reporter, as detected with chemiluminescence signals by Quantitative Nuclease Protection Assay (qNPA) technology.Data from the assay component CLD_CYP2B6_48hr was analyzed at the endpoint, CLD_CYP2B6_48hr, in the positive analysis fitting direction relative to DMSO as the negative control and baseline of activity. Using a type of inducible reporter, gain-of-signal activity can be used to understand changes in the reporter gene as they relate to the gene CYP2B6. Furthermore, this assay endpoint can be referred to as a primary readout. To generalize the intended target to other relatable targets, this assay endpoint is annotated to the cyp intended target family, where subfamily is xenobiotic metabolism.
Human hepatocyte cultures were treated daily for two consecutive days with fresh dosing solutions containing appropriate concentrations of the 320 ToxCast chemicals (chemical identities were blinded to CellzDirect and other ToxCast collaborators), vehicle control (0.2% DMSO), and positive control inducers as summarized in Table 1. Due to the large number of treatment groups and chemicals examined, the ToxCast chemicals were divided into two groups (spanning two independent cultures of hepatocytes from separate donor preparations (Hu778: ToxCast plates 1 and 2; Hu776: ToxCast plates 3 and 4). Each preparation of human hepatocyte cultures was treated with respective vehicle control, medium only control, set of six positive controls/reference chemicals for the five hepatic receptor pathways, and a subset of eight of the ToxCast chemicals (indoxacarb, pyrithiobac-sodium, norflurazon, cyhalofop-butyl, methomyl, thiram, acetochlor, and propiconazole). These replicate data, coupled with internal replicates designed within the blinded ToxCast chemical library, provided additional data to evaluate interindividual differences between hepatocyte preparations and their potential impact on chemical profiles.Cell morphology and integrity were evaluated using phase-contrast microscopy as an indicator of hepatocyte cell health (Tyson & Green, 1987). Cultures for each treatment group (i.e., media, vehicle [0.2% DMSO], positive control inducers [multiple concentrations], and the ToxCast chemicals [multiple concentrations]) were observed and cell morphology was assessed relative to vehicle control cultures at each harvest time point (0, 6, 24, or 48 h). […] Images were evaluated at the conclusion of the study to assess changes in cell integrity and account for the effects of chemical exposure on uncharacteristic changes in concentration-dependent gene expression profiles. The results from these determinations of apparent cytotoxicity were annotated (yes/no) alongside the corresponding qNPA data for reference.At the conclusion of each treatment period, hepatocyte cultures (96-well) were washed with 1 volume of HBSS, lysed by addition of 25 ul ArrayPlate lysis buffer (HTG, Tucson, AZ), and 70 ul/well of Denaturation Oil, denatured by incubation at 95C for 10 min, and frozen at approximately -70C until analysis by nuclease protection assay (qNPA) (Roberts et al., 2007). For qNPA analysis, cell lysates were thawed at 50C for approximately 30 min, qNPA probes were added, and samples were incubated at 95C for 10 min to begin the detection process by denaturing the target RNA, dissociating the duplexes and secondary structure hybridization. At the conclusion of the hybridization period, S1 nuclease reagent was added to each sample to digest all nonprotected nucleotides at 50C for 60-90 min. […]
For `CCC(C)OC(=O)N1CCCCC1CCO` (stereo not drawn), the call was inactive.

As to `C=CCOC(Cn1ccnc1)c1ccc(Cl)cc1Cl` (stereo not drawn), the AC50 was 0.163 µM (active).

As to `S=C(S)NCCNC(=S)S.[Mn+2].[S-]C([S-])=NCCN=C([S-])[S-].[Zn+2]`, the result was inactive.

Turning to `CCCOC(=O)c1ccc(C(=O)OCCC)nc1`, the outcome was inactive.

Take `CCCCC(CC)CN1C(=O)C2C3C=CC(C3)C2C1=O` (stereo not drawn): the AC50 is 4.6 µM (active).

For the compound `COC(=O)CSc1cc(N=c2sc(=O)n3n2CCCC3)c(F)cc1Cl`, the AC50 is 4.48 µM (active).

For the compound `CC(C)(C)[C@@H](O)[C@@H](Cc1ccc(Cl)cc1)n1cncn1`, the compound was classed as inactive.

As for `CCCN(CCC)c1c([N+](=O)[O-])cc(C(F)(F)F)c(N)c1[N+](=O)[O-]`, the half-maximal activity concentration (AC50) was 3.56 µM (active).

`CCOC(=O)COc1cc(-n2ncc(C(F)(F)F)c(C)c2=O)c(F)cc1Cl`: the outcome was inactive.

Take `CCCCCCC(C)OC(=O)COc1nc(F)c(Cl)c(N)c1Cl` (stereo not drawn): the compound was called inactive.

Turning to `CCN(CC)C(=O)c1cccc(C)c1`, the AC50 was 3.6 µM (active).

`CCCCOCCOCCOCc1cc2c(cc1CCC)OCO2`: the AC50 was 0.83 µM (active).

For `c1ccc2[nH]c(-c3cscn3)nc2c1`, the compound was classed as inactive.

As for `CC(C)(c1ccc(O)cc1)c1ccc(O)cc1`, the compound was classed as inactive.

Turning to `CCOC(=O)C(C)Oc1ccc(Oc2nc3ccc(Cl)cc3o2)cc1` (stereo not drawn), the call was inactive.

Take `CCSC(=O)N(CC(C)C)CC(C)C`: the call was inactive.

On to `OB(O)O`, for which the compound was called inactive.

In the case of `c1ccc(Nc2ccccc2)cc1`, the AC50 is 4.79 µM (active).

Turning to `COC(=O)c1c(Cl)nn(C)c1S(=O)(=O)NC(=O)Nc1nc(OC)cc(OC)n1`, the compound was classed as inactive.

Regarding `CC1(C)C(C=C(Cl)Cl)C1C(=O)OCc1cccc(Oc2ccccc2)c1` (stereo not drawn), the AC50 is 3.87 µM (active).

As for `CCCCOC(=O)[C@@H](C)Oc1ccc(Oc2ccc(C(F)(F)F)cn2)cc1`, the outcome was inactive.

Turning to `CCOC(=O)NCCOc1ccc(Oc2ccccc2)cc1`, the AC50 is 10.8 µM (active).

As to `CN(C)C(=O)Nc1ccc(Cl)c(Cl)c1`, the concentration at half-maximal activity (AC50) was 3.85 µM (active).

Consider `C#CCOC(=O)[C@@H](C)Oc1ccc(Oc2ncc(Cl)cc2F)cc1`, for which the compound was classed as inactive.

Consider `COC(=O)c1ccccc1S(=O)(=O)NC(=O)Nc1nc(OC(F)F)cc(OC(F)F)n1`, for which the outcome was inactive.

For `CCCCOC(=O)C(C)Oc1ccc(Oc2ccc(C(F)(F)F)cn2)cc1` (stereo not drawn), the call was inactive.

As for `CCNc1nc(N)nc(Cl)n1`, the result was inactive.

As to `COC(=O)c1cccc(C)c1S(=O)(=O)NC(=O)Nc1nc(OCC(F)(F)F)nc(N(C)C)n1`, the AC50 was 5.1 µM (active).

As for `CCCN(CCC)C(=O)SCC`, the AC50 is 381 nM (active) and 209 nM (active).

With `CCCCC(CC)COC(=O)c1ccccc1C(=O)O` (stereo not drawn), the half-maximal activity concentration (AC50) was 20 µM (active).

`CCC(O)=C1C(=O)CC(C(=O)O)CC1=O` (stereo not drawn): the AC50 is 0.000247 µM (active).

Turning to `CCCCCOC(=O)COc1cc(N2C(=O)C3=C(CCCC3)C2=O)c(F)cc1Cl`, the outcome was inactive.

`CCN(Cc1c(F)cccc1Cl)c1c([N+](=O)[O-])cc(C(F)(F)F)cc1[N+](=O)[O-]`: the AC50 is 0.273 µM (active).

As a reminder, the AC50 is the concentration giving half of the maximal activity seen.
